In PubChem BioAssay AID1645857 (Buhrlage Lab, Dana-Farber Cancer Institute and Novartis …, 2021):
The campaign covered roughly 47,000 compounds. About 1,400 (3%) were called active. Rule as the data show it: active = inhibition above about 30%; inactive = the rest. The sample as a whole holds a higher share of actives than the screen did.

What follows are compounds tested against Ubiquitin carboxyl-terminal hydrolase 28 (Homo sapiens) (UniProt Q96RU2) (assay: blocks human USP28 ubiquitin-rhodamine cleavage (AID 1645857)). Settings: purified USP28, Ub-rhodamine cleavage fluorescence, 30 min; at 25 µM; stronger effect = higher value.
Chain of Ubiquitin carboxyl-terminal hydrolase 28 (Homo sapiens) (Q96RU2 whole entry, looked up): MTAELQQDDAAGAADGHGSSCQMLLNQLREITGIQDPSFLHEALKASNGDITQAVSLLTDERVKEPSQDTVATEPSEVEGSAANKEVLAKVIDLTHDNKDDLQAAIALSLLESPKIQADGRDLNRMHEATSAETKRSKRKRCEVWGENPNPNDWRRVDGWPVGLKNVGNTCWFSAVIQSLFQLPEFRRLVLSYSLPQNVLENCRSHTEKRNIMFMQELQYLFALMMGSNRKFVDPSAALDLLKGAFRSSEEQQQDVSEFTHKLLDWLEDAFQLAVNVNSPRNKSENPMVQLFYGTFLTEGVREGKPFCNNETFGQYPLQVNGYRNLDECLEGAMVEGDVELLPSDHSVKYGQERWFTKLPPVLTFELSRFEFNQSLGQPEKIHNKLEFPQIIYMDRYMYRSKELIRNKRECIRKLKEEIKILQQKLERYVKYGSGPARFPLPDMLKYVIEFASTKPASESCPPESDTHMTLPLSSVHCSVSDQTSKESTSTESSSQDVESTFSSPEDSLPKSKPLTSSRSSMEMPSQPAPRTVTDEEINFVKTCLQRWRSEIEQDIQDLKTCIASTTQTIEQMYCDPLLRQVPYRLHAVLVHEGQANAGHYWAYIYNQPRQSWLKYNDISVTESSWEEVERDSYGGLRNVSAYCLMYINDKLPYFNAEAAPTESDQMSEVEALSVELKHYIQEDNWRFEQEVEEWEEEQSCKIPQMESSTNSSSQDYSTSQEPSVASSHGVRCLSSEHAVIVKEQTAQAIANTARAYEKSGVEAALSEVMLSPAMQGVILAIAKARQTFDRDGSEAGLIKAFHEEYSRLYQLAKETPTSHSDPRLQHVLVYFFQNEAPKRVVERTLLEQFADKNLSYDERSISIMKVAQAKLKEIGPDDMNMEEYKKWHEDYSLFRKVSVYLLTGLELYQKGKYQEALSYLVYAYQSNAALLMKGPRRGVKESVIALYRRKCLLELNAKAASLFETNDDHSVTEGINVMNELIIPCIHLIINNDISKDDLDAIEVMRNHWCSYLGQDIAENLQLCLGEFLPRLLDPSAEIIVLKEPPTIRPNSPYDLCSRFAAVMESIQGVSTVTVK

Structure (SMILES) | inhibition
Cc1noc(C)c1CN1CCO[C@H]2C(Cn3cccn3)CC[C@@H]21 (stereo not given in full) | -2.14% (inactive)
CC(C)(C)n1cc(C(=O)NCC(=O)Nc2ccc(Br)cc2)cn1 | 1.73% (inactive)
O=C1CSC(c2ccc(F)cc2)c2c(-c3ccccc3)nn(-c3ccccc3)c2N1 (stereo not given) | 35.2% (active)
O=C(CCCn1c(=O)[nH]c2cc(Cl)ccc2c1=O)N1CCC2(CC1)OCCO2 | 15% (inactive)
COc1cc(N2CC[C@@H]3[C@@H]2CCN3Cc2cccnc2)ncn1 | -13.3% (inactive)
